# Several values for one entry are separate records, joined by “and”; a condition that tells them apart may be missing. Identical values can stand only once. Results filed as inconclusive are left out. Where a call stands in place of a potency, no number is given. Values without a mark were called inactive. Activity calls are given as the source filed them. Calls come from the whole dose curve; as a rule, active = well fitted curve in the direction sought with a large enough effect; inconclusive = small, poorly fitted or top-dose-only effect, or another doubt; inactive = no such curve, though single readings can be large; an effect the other way counts as inactive or inconclusive.
# Key:
# [1] = test system: C33A; experiment: Primary qHTS to identify gynecologic anti-cancer compounds using libraries of approved drugs and bioactive compounds (AID 1345084); settings: Gynecologic cancer cell panel viability, ATPlite luminescence, 48 h; series mostly up to 57.5 µM; note: nearly all actives have a fitted effect of over 55% in size
# Outline: (§1)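 Cytotoxicity screen measuring ATP content by luciferase luminescence. Each compound is applied at five concentrations for 48 h at 37 C with 5% CO2.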
# [2] = test system: CASKI; experiment: as above; settings: Gynecologic cancer cell panel viability, ATPlite luminescence, 48 h; series mostly up to 57.5 µM
# Outline: as §1
# [3] = test system: HeLa; experiment: as above; settings: Gynecologic cancer cell panel viability, ATPlite luminescence, 48 h; series mostly up to 57.5 µM
# Outline: as §1
# [4] = test system: JEG-3; experiment: as above; settings: Gynecologic cancer cell panel viability, ATPlite luminescence, 48 h; series mostly up to 57.5 µM
# Outline: as §1
# [5] = test system: OV90; experiment: as above; settings: Gynecologic cancer cell panel viability, ATPlite luminescence, 48 h; series mostly up to 57.5 µM
# Outline: as §1
# [6] = test system: PA-1; experiment: as above; settings: Gynecologic cancer cell panel viability, ATPlite luminescence, 48 h; series mostly up to 57.5 µM
# Outline: as §1
# [7] = test system: SKOV3; experiment: as above; settings: Gynecologic cancer cell panel viability, ATPlite luminescence, 48 h; series mostly up to 57.5 µM
# Outline: as §1
# [8] = test system: Tov112D; experiment: as above; settings: Gynecologic cancer cell panel viability, ATPlite luminescence, 48 h; series mostly up to 57.5 µM
# Outline: as §1
# [9] = test system: Tov-21-G; experiment: as above; settings: Gynecologic cancer cell panel viability, ATPlite luminescence, 48 h; series mostly up to 57.5 µM
# Outline: as §1
# [10] = test system: Hek293T; experiment: as above; settings: Gynecologic cancer cell panel viability, ATPlite luminescence, 48 h, control line for the selectivity index; series mostly up to 57.5 µM
# Outline: as §1
# [11] = test system: Es-2; experiment: as above; settings: Gynecologic cancer cell panel viability, ATPlite luminescence, 48 h; series mostly up to 57.5 µM
# Outline: as §1
# [12] = qHTS assay to identify inhibitors of the type 1 interferon - major histocompatibility complex class I in skeletal muscle: Counter screen cell viability and HiBit confirmation (AID 1347412); settings: iHSKM muscle cells + IFN-b, HiBiT or CellTiter-Glo, 24 h; note: nearly all actives have a fitted effect of over 60% in size
# Outline: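 After 24 h with human IFN-beta (4 ng/ml) and compound titrations (top 46 uM final, 1:3, 12 points), HLA-B HiBit myoblasts were lysed for either Nano-Glo HiBiT luminescence or CellTiter Glo viability on paired plates.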
# [13] = test system: CAOV3; experiment: Primary qHTS to identify gynecologic anti-cancer compounds using libraries of approved drugs and bioactive compounds (AID 1345084); settings: Gynecologic cancer cell panel viability, ATPlite luminescence, 48 h; series mostly up to 57.5 µM; note: nearly all actives have a fitted effect of over 55% in size
# Outline: as §1
# Potency is the fitted concentration of half-maximal effect.
smiles,measurement,setting,value
COc1cc(O)cc(C)c1C(=O)O[C@@H]1[C@H](O)[C@@H](CO)O[C@H]1n1ccc(=O)[nH]c1=O,Potency,[1],inactive
same,Potency,[2],inactive
same,Potency,[3],inactive
same,Potency,[4],inactive
same,Potency,[5],inactive
same,Potency,[6],3.98 µM (active)
same,Potency,[7],inactive
same,Potency,[8],inactive
COc1ccc(CCC(=O)c2c(O)cc(O)cc2O[C@@H]2O[C@H](CO)[C@@H](O)[C@H](O)[C@H]2O)cc1,Potency,[1],inactive
same,Potency,[2],inactive
same,Potency,[3],inactive
same,Potency,[4],inactive
same,Potency,[5],inactive
same,Potency,[6],inactive
same,Potency,[9],inactive
same,Potency,[8],inactive
Cc1ccccc1-n1c([C@H](C)Nc2nc(N)nc3nc[nH]c23)nc2cccc(C)c2c1=O,Potency,[1],inactive
same,Potency,[2],31.6 µM (active)
same,Potency,[10],inactive
same,Potency,[5],inactive
same,Potency,[7],inactive
same,Potency,[8],inactive
C[C@@H]1COCCN1c1cc(C2(S(C)(=O)=O)CC2)nc(-c2cccc3[nH]ccc23)n1,Potency,[1],4.47 µM (active)
same,Potency,[11],3.16 µM (active)
same,Potency,[10],7.94 µM (active)
same,Potency,[4],7.08 µM (active)
same,Potency,[6],11.2 µM (active)
same,Potency,[7],3.16 µM (active)
same,Potency,[9],1.78 µM (active)
O=C1C=CC2OC(c3ccccc3)C(O)C2O1 (centres undefined),Potency,[1],inactive
same,Potency,[2],inactive
same,Potency,[3],inactive
same,Potency,[5],inactive
same,Potency,[7],inactive
same,Potency,[8],inactive
CC(=O)OC1C(=O)C2(C)C(O)CC3OCC3(OC(C)=O)C2C(OC(=O)c2ccccc2)C2(O)CC(OC(=O)C(O)C(NC(=O)c3ccccc3)c3ccccc3)C(C)=C1C2(C)C (centres undefined),Potency,[1],inactive
same,Potency,[11],0.316 µM (active)
same,Potency,[10],inactive
same,Potency,[5],inactive
same,Potency,[8],inactive
CCCCNc1ncc2c(-c3ccc(CN4CCN(C)CC4)cc3)cn(C3CCC(O)CC3)c2n1 (centres undefined),Potency,[1],inactive
same,Potency,[3],1.78 µM (active)
same,Potency,[10],inactive
same,Potency,[4],inactive
same,Potency,[6],6.31 µM (active)
same,Potency,[7],3.55 µM (active)
same,Potency,[9],7.94 µM (active)
same,Potency,[12]; HiBiT,3.94 µM (active) and 14 µM (active)
same,Potency,[12]; Viability,7.01 µM (active)
COc1cc(N2CCC(N3CCN(C)CC3)CC2)ccc1Nc1ncc(Cl)c(-c2c[nH]c3ccccc23)n1,Potency,[13],11.2 µM (active)
same,Potency,[2],8.91 µM (active)
same,Potency,[11],inactive
same,Potency,[3],8.91 µM (active)
same,Potency,[5],15.8 µM (active)
same,Potency,[7],3.98 µM (active)
same,Potency,[9],8.91 µM (active)
same,Potency,[8],20 µM (active)
CC1=C(C(=O)OCc2ccccc2)C(c2ccc(-c3ccccc3)cc2)NC(=O)N1CCCCCC(=O)O (centres undefined),Potency,[13],inactive
same,Potency,[2],inactive
same,Potency,[11],inactive
same,Potency,[3],inactive
same,Potency,[10],inactive
same,Potency,[4],inactive
same,Potency,[5],inactive
same,Potency,[6],inactive
same,Potency,[7],inactive
same,Potency,[9],inactive
same,Potency,[8],inactive
O=C(c1ccccc1)c1ccc2nc(NC(=O)c3csc(C4CCN(c5ncnc6ccsc56)CC4)n3)[nH]c2c1,Potency,[1],15.8 µM (active)
same,Potency,[10],8.91 µM (active)
same,Potency,[4],inactive
same,Potency,[5],17.8 µM (active)
same,Potency,[8],12.6 µM (active)
Cc1ccccc1C#Cc1ccc(CCC(=O)O)cc1,Potency,[1],inactive
same,Potency,[9],17.8 µM (active)
O=S(=O)(c1ccccc1)c1cnc2c(N3CCNCC3)cccc2c1,Potency,[13],inactive
same,Potency,[2],inactive
same,Potency,[11],inactive
same,Potency,[3],inactive
same,Potency,[10],inactive
same,Potency,[6],inactive
same,Potency,[9],inactive
CC(C)CCC[C@@H](C)[C@H]1CC[C@H]2[C@@H]3CC(=O)[C@H]4C[C@@H](O)CC[C@]4(C)[C@H]3CC[C@]12C,Potency,[13],inactive
same,Potency,[2],inactive
same,Potency,[11],inactive
same,Potency,[3],inactive
same,Potency,[10],inactive
same,Potency,[4],inactive
same,Potency,[5],inactive
same,Potency,[6],inactive
same,Potency,[7],inactive
same,Potency,[9],inactive
same,Potency,[8],inactive
CC1(CCOC2OC(CO)C(O)C(O)C2O)CCC23OC2(C1)C(O)CC1C(C)(C(=O)O)CCCC13C (centres undefined),Potency,[13],inactive
same,Potency,[2],inactive
same,Potency,[11],inactive
same,Potency,[3],inactive
same,Potency,[10],inactive
same,Potency,[4],inactive
same,Potency,[5],inactive
same,Potency,[7],inactive
same,Potency,[9],inactive
same,Potency,[8],inactive
O=S(=O)(NCC1CC1)c1ccc(Nc2nccc(N3CCCc4cc(O)ccc43)n2)cc1,Potency,[1],31.6 µM (active)
same,Potency,[5],inactive
same,Potency,[6],10 µM (active)
O=C1N=C(N2CCOCC2)CN1c1ccc(Cl)cc1,Potency,[13],inactive
same,Potency,[2],inactive
same,Potency,[11],inactive
same,Potency,[3],inactive
same,Potency,[10],inactive
same,Potency,[4],inactive
same,Potency,[5],inactive
same,Potency,[6],inactive
same,Potency,[7],inactive
same,Potency,[9],inactive
same,Potency,[8],inactive
COc1ccc(C(=O)Nc2ncc(-c3ccc(C(=O)O)cc3)s2)cc1,Potency,[13],6.31 µM (active)
same,Potency,[2],17.8 µM (active)
same,Potency,[11],31.6 µM (active)
same,Potency,[3],7.08 µM (active)
same,Potency,[4],15.8 µM (active)
same,Potency,[5],10 µM (active)
same,Potency,[9],14.1 µM (active)
same,Potency,[8],14.1 µM (active)
CN1c2ccccc2C(=O)N2CCC3c4ccccc4NC3C21 (centres undefined),Potency,[1],inactive
same,Potency,[10],5.62 µM (active)
same,Potency,[4],3.98 µM (active)
same,Potency,[5],inactive
same,Potency,[6],4.47 µM (active)
same,Potency,[9],6.31 µM (active)
same,Potency,[8],1.78 µM (active)
O=C(c1cn(Cc2cncn2Cc2ccc(Br)cc2)cc1-c1cccc2ccccc12)N1CCOCC1,Potency,[1],inactive
same,Potency,[11],inactive
same,Potency,[7],17.8 µM (active)
same,Potency,[8],inactive
C[C@@H]1O[C@@H](O[C@H]2[C@H](O[C@H]3[C@H](O[C@H]4CC[C@@]5(C)C(CC[C@]6(C)C5CC=C5[C@@H]7CC(C)(C)CC[C@]7(C(=O)O[C@@H]7O[C@H](CO)[C@@H](O[C@@H]8O[C@@H](C)[C@H](O)[C@@H](O)[C@H]8O)[C@H](O)[C@H]7O)CC[C@]56C)C4(C)C)OC[C@H](O)[C@@H]3O)O[C@H](CO)[C@@H](O)[C@@H]2O)[C@H](O)[C@H](O)[C@H]1O (some centres undefined),"activity change, negative = cytotoxicity",[1],-22.7% [at 6.55 µM]
same,"activity change, negative = cytotoxicity",[11],-47.2% [at 6.55 µM]
same,"activity change, negative = cytotoxicity",[5],-0.139% [at 6.55 µM]

# — PubChem BioAssay (NCATS)
